Paper PMC7862700, “An all-to-all approach to the identification of sequence-specific readers for epigenetic DNA modifications on cytosine”

Legend:
Assay in all cases: DAPPL (digital affinity profiling via proximity ligation, sequencing); 10 mM Tris-HCl pH 7.5, 50 mM NaCl, 1 mM DTT, 4% glycerol, room temperature, 30 min; GST-TFs on glutathione beads, 16-mer random dsDNA library, 0.1% formaldehyde crosslink after washing; high values mean tight binding
Settings in all cases: protein: recombinant; tags: N-terminal GST; dsDNA, one strand shown
[1] = molecular target: T1, FLI1 (Homo sapiens, UniProt Q01543 1-452)
T1 sequence: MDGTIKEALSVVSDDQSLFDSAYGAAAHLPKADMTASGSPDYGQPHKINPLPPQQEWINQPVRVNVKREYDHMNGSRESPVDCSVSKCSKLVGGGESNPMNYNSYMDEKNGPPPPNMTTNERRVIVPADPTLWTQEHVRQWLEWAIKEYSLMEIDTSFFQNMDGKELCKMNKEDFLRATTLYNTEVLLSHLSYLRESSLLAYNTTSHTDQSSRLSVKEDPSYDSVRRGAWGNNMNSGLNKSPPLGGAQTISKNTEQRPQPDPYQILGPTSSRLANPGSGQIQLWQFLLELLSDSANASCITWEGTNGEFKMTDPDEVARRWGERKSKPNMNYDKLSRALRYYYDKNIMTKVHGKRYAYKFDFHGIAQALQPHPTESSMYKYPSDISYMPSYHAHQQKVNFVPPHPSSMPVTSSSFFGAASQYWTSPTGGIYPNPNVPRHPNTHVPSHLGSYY
Method in brief: (§1)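 Human transcription factors were made in yeast as GST fusions, captured on glutathione beads and barcoded with DNA. With a tag-only sample included, the pool was incubated with 200 nmole of a random double-stranded 16-mer DNA library in Tris/NaCl/DTT/glycerol buffer at room temperature for 30 min, then crosslinked with 0.1% formaldehyde after washing, ligated by proximity, amplified and sequenced. For binding signal, each hexamer's read frequency for a factor is divided by its frequency for the tag-only sample.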

[2] = molecular target: T2, ELK1 (Homo sapiens, UniProt P19419 1-428)
T2 sequence: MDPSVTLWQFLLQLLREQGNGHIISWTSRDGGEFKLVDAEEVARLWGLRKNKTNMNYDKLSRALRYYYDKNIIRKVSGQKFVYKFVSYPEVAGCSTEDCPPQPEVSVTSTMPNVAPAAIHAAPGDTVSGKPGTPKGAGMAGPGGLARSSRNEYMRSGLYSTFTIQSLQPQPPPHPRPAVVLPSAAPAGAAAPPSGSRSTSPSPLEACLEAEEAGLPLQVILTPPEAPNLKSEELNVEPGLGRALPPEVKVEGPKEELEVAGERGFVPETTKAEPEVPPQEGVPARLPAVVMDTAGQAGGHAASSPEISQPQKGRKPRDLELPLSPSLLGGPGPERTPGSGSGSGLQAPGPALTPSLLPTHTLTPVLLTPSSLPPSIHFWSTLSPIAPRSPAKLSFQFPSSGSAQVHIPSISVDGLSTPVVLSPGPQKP
Method in brief: as §1

[3] = molecular target: T3, GABPA (Homo sapiens, UniProt Q06546 1-454)
T3 sequence: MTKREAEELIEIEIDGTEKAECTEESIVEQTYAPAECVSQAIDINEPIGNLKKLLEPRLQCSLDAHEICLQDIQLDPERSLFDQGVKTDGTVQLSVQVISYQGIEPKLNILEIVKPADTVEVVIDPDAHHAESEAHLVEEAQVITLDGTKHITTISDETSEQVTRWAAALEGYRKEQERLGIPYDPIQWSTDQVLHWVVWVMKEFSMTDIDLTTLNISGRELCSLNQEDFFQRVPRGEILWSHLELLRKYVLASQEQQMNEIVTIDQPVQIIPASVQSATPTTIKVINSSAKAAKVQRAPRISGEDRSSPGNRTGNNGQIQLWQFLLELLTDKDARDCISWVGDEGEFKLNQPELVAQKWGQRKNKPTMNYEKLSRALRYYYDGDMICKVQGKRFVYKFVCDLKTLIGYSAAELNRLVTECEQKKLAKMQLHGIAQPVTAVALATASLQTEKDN
Method in brief: as §1

[4] = molecular target: T4, ERG (Homo sapiens, UniProt P11308 1-479)
T4 sequence: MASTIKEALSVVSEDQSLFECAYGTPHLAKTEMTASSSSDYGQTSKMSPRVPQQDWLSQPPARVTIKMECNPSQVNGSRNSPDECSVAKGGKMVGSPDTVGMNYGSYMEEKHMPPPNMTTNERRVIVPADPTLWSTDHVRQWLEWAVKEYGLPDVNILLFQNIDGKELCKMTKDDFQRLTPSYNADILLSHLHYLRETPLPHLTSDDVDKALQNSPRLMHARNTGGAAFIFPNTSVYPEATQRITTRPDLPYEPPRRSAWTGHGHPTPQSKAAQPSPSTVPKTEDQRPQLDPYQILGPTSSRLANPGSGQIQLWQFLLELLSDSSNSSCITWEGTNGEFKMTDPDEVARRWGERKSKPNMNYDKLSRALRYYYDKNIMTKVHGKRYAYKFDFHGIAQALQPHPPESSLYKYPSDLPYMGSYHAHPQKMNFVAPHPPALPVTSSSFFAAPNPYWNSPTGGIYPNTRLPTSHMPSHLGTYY
Method in brief: as §1

[5] = molecular target: ELF1 (Homo sapiens, UniProt P32519 1-619)
Method in brief: as §1

[6] = molecular target: T5, EHF (Homo sapiens, UniProt Q9NZC4 1-300)
T5 sequence: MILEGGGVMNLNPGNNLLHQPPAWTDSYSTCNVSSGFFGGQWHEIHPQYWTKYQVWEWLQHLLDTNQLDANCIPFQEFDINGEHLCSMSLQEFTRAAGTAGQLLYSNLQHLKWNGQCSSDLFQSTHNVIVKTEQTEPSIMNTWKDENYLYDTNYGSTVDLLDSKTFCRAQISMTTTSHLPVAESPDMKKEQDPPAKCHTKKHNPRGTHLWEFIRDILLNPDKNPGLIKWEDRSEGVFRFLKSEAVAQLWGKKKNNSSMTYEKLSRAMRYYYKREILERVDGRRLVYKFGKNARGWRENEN
Method in brief: as §1

[7] = molecular target: SPI1 (Homo sapiens, UniProt P17947 1-270)
Method in brief: as §1

[8] = molecular target: SPIB (Homo sapiens, UniProt Q01892 1-262)
Method in brief: as §1

[9] = molecular target: T6, ELK3 (Homo sapiens, UniProt P41970 1-407)
T6 sequence: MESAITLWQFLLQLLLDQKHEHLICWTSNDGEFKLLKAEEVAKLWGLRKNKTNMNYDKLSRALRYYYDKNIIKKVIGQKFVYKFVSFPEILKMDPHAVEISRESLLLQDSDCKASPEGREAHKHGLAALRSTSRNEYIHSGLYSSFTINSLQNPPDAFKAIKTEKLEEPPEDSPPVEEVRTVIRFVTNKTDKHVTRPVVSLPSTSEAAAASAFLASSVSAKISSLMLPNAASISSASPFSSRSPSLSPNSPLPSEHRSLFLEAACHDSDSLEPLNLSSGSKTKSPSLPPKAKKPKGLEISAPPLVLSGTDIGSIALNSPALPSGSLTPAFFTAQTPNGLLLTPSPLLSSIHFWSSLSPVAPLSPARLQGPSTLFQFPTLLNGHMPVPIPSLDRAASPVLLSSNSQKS
Method in brief: as §1

Sequence of SPIB (Q01892 whole entry): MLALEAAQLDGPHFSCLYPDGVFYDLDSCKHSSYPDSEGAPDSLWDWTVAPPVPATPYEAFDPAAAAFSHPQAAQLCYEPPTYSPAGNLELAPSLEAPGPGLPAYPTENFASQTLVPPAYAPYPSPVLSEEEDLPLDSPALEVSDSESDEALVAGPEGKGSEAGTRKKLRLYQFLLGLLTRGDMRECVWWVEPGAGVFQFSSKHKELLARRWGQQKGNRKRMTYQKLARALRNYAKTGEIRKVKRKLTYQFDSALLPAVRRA
Sequence of ELF1 (P32519 whole entry): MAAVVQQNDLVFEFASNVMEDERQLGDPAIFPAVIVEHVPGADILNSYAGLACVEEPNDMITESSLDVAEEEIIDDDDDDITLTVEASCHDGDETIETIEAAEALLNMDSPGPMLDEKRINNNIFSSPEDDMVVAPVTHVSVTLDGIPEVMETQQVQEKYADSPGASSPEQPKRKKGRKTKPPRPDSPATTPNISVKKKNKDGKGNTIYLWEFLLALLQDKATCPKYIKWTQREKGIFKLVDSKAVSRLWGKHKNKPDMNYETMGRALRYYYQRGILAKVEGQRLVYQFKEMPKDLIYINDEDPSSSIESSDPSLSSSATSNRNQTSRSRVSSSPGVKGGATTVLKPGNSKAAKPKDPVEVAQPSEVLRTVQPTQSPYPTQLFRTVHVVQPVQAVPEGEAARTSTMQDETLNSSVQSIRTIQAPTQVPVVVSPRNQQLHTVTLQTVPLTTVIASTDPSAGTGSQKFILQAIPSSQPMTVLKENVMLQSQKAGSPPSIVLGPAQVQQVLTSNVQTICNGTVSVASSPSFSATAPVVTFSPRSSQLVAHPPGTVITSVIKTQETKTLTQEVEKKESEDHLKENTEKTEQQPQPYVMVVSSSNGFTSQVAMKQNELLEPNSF

Row | Sequence | binding signal [1] | binding signal [2] | binding signal [3] | binding signal [4] | binding signal [5] | binding signal [6] | binding signal [7] | binding signal [8] | binding signal [9]
1 | TCATGG | 1.11 fold enrichment (6-mer frequency, TF over GST control) | 1.05 fold enrichment (6-mer frequency, TF over GST control) | 1.11 fold enrichment (6-mer frequency, TF over GST control) | 1.15 fold enrichment (6-mer frequency, TF over GST control) | 1.18 fold enrichment (6-mer frequency, TF over GST control) | 1.12 fold enrichment (6-mer frequency, TF over GST control) | 1.08 fold enrichment (6-mer frequency, TF over GST control) | 1.11 fold enrichment (6-mer frequency, TF over GST control) | 1.16 fold enrichment (6-mer frequency, TF over GST control)
2 | TACACG | 1.13 fold enrichment (6-mer frequency, TF over GST control) | 1.11 fold enrichment (6-mer frequency, TF over GST control) | 1.19 fold enrichment (6-mer frequency, TF over GST control) | 1.1 fold enrichment (6-mer frequency, TF over GST control) | 1.16 fold enrichment (6-mer frequency, TF over GST control) | 1.1 fold enrichment (6-mer frequency, TF over GST control) | 1.07 fold enrichment (6-mer frequency, TF over GST control) | 1.16 fold enrichment (6-mer frequency, TF over GST control) | 1.19 fold enrichment (6-mer frequency, TF over GST control)
3 | CAACAT | 1.18 fold enrichment (6-mer frequency, TF over GST control) | 1.21 fold enrichment (6-mer frequency, TF over GST control) | 1.22 fold enrichment (6-mer frequency, TF over GST control) | 1.2 fold enrichment (6-mer frequency, TF over GST control) | 1.2 fold enrichment (6-mer frequency, TF over GST control) | 1.23 fold enrichment (6-mer frequency, TF over GST control) | 1.06 fold enrichment (6-mer frequency, TF over GST control) | 1.14 fold enrichment (6-mer frequency, TF over GST control) | 1.14 fold enrichment (6-mer frequency, TF over GST control)
4 | TCTGTC | 1.16 fold enrichment (6-mer frequency, TF over GST control) | 1.13 fold enrichment (6-mer frequency, TF over GST control) | 1.16 fold enrichment (6-mer frequency, TF over GST control) | 1.17 fold enrichment (6-mer frequency, TF over GST control) | 1.12 fold enrichment (6-mer frequency, TF over GST control) | 1.14 fold enrichment (6-mer frequency, TF over GST control) | 1.1 fold enrichment (6-mer frequency, TF over GST control) | 1.05 fold enrichment (6-mer frequency, TF over GST control) | 1.17 fold enrichment (6-mer frequency, TF over GST control)
